Reference: PubChem BioAssay AID529 (NMMLSC, 2006)
In all, about 24,000 compounds went through this assay and about 50 (0.2%) were called active. About 9% were inconclusive and are not listed.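 The calls were made as follows: active = inhibition above 50%; inconclusive = compound itself fluorescent, judged against control cell fluorescence; inactive = the rest.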 The sample as a whole holds a higher share of actives than the screen did.

The compounds below were run against Integrin alpha-4 (Homo sapiens) (UniProt P13612) (assay: blockers of LDV-FITC ligand binding on VLA-4 – Jurkat cells, Mn2+ activated, primary screen (AID 529;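 also: 0% = Mn2+ stimulated cells lacking compound and 100% = ligand binding without Mn2+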)). Conditions: LDV-FITC binding with Mn2+, flow cytometry, hits give high values, 100% = Mn2+-driven binding gain fully reversed, screened at 10 µM (by protocol).
Chain of Integrin alpha-4 (Homo sapiens) (P13612 whole entry, looked up): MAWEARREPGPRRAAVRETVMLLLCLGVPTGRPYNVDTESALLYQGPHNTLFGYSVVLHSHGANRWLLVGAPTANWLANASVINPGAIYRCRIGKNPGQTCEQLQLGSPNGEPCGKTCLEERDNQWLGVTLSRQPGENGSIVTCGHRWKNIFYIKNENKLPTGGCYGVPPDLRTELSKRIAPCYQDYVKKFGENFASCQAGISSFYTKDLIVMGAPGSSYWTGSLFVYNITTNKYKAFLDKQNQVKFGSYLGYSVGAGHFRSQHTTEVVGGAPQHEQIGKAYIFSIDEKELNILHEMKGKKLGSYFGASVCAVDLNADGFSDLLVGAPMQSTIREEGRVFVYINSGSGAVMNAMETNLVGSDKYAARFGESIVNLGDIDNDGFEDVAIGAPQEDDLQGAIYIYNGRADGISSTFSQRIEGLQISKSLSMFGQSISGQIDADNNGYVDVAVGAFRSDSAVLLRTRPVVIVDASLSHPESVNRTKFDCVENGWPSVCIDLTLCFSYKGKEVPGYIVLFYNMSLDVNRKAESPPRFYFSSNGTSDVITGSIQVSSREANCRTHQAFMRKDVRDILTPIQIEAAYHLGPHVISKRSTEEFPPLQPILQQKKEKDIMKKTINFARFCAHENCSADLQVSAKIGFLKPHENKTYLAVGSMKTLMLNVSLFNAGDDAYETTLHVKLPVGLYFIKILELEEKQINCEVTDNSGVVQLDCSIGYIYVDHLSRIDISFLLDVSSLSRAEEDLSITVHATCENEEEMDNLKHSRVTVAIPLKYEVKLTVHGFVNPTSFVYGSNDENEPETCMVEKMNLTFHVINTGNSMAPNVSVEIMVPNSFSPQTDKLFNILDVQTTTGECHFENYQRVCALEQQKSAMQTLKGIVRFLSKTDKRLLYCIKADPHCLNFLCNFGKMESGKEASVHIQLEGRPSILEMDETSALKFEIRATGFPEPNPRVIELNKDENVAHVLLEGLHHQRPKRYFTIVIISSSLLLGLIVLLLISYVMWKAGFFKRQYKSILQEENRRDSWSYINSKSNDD

inhibition, active:
Cc1cccn2c(=O)c3cc(C(=O)NCc4ccccn4)n(C)c3nc12 52%

inhibition, inactive:
O=C(c1ccc2c(c1)N(Cc1ccc(F)cc1)C(=O)CS2)N1CCOCC1 -5%
Clc1ccc(Cn2ncc3c(NCc4cccnc4)ncnc32)cc1 -0.5%
CCCS(=O)(=O)N1CCN(C(=O)c2cccs2)CC1 -15%
C=CCSc1nnc(Cn2c(=O)sc3ccccc32)n1C 5%
CCOc1c(OC)cc(C2C(C#N)=C(N)Oc3n[nH]c(-c4ccncc4)c32)cc1OC (stereo unspecified) -15%
Cc1ccccc1C(=O)NCCN=C1NS(=O)(=O)c2ccccc21 -4%
O=C(CC(Cc1ccccc1)C(=O)O)NCCc1ccc2c(c1)OCO2 (stereo unspecified) -16%
COc1cc(C2C(C(=O)Nc3ccc(F)cc3)=C(C)Nc3nc(CCCO)nn32)cc(OC)c1OC (stereo unspecified) -7%
Cc1ccc(NC(=O)CSc2nnc(-c3cnccn3)n2Cc2ccco2)cc1C -19.5%
CCOC(=O)Cn1c2c(c(-c3ccccc3OC)cc1=O)CCCC2 16%
COc1ccc(OC)c(C2N(c3ccccn3)C(=O)C3CCCN32)c1 (stereo unspecified) -11%
CCOc1ccc(C(=O)N(Cc2ccc(N(C)C)cc2)C2CCS(=O)(=O)C2)cc1 (stereo unspecified) -24.5%
CCN(CC)C(=O)N1CCN(C(=O)c2ccc(C)cn2)CC1 -8%
CN(C(=O)C1CCOC1)c1nnc(-c2cccnc2)s1 (stereo unspecified) -8%
Cc1nc(C)c2c(c1C(F)(F)F)-c1ccccc1C2(F)F -6.5%
O=C(CC(NS(=O)(=O)c1ccc(Cl)cc1)c1ccco1)NC1CCCC1 (stereo unspecified) 1%
CCOc1ccc(C2C(C(=O)O)c3ccccc3C(=O)N2CCN2CCOCC2)cc1 (stereo unspecified) -12.1%
CCOC(=O)N1CCN(C(=O)c2cnc3n(c2=O)CCS3)CC1 -8%
CCOC(=O)N1CCC(NC(=O)Cn2cc3c(n2)CCCCC3)CC1 -1%
Cc1ccc(C(=O)N(CN2CCCC2=O)c2ccc(F)cc2)cc1 -10%
O=C(C(Cc1ccccc1)n1cccc1)N1CCN(C2CCCCC2)CC1 (stereo unspecified) 15%
CCC(C)Sc1nnc(-c2c[nH]c3ccccc23)n1CCOC (stereo unspecified) 10%
COc1ccccc1CNC(=O)Cn1cc2c(n1)CCCC2 -2%
CC(C)(C)c1ccc(C(=O)NCCC(=O)NCc2ccco2)cc1 -4%
CCCS(=O)(=O)C(=C1Nc2ccccc2N1)S(=O)(=O)CCC 0%
CCOC(=O)c1sc(=S)n(-c2cccc(OC)c2)c1N -4%
CCCC(NC(=O)c1ccccc1)c1nc2ccccc2n1Cc1ccc(C(=O)OC)o1 (stereo unspecified) 1%
Cc1cc(=O)n2nc(N3CCCC3C(=O)NCCCN3CC(C)CC(C)C3)sc2n1 (stereo unspecified) -1%
Brc1cnc(N2CCCC2)nc1N1CCCCC1 -21%
COCCCNC(=O)c1ccc2c(c1)ncn2-c1ccccc1OC -35%
COc1ccc(S(=O)(=O)NC2(C(F)(F)F)N=C3SCCN3C2=O)cc1 (stereo unspecified) -5%
CCOC(=O)c1cccc(NC(=O)CCc2c(C)nc3ncnn3c2C)c1 10%
COc1ccc(N2C(=O)c3cccc4cccc(c34)C2=O)nn1 -1.5%
O=C(CSC1=Nc2ccccc2C2=NC(c3ccccc3)C(=O)N12)NCC1CCCO1 (stereo unspecified) 3%
Cc1ccc(C)c(N2CCN(C(=O)CCc3nc4ccccc4[nH]3)CC2)c1 -5%
CCOC(=O)N1CCC(NC(=O)CN2C(=O)COc3ccc(C(C)(C)C)cc32)CC1 7%
COC(=O)Cn1c(=NC(=O)CSCC(=O)Nc2cc(C)on2)sc2ccccc21 -10.5%
CCN(CC)S(=O)(=O)c1ccc2[nH]cc(C(=O)NCCc3ccccc3)c(=O)c2c1 2%
CCCC(=O)N1c2ccccc2NC2=C(C(=O)CCC2)C1c1ccc(F)cc1 (stereo unspecified) -5.3%
CCOC(=O)N1CCN(C(=O)CSc2nnc(-c3c[nH]c4ccccc34)n2CCOC)CC1 9%
CCCN1CCN(CCCNC(=O)CN2C(=O)COc3ccccc32)CC1 1%
CC(=O)NC(C)c1nc2ccccc2n1Cc1ccccc1F (stereo unspecified) 1%
Cc1ccc(C)c(N(CC(=O)NCc2ccco2)C(=O)CCC(=O)Nc2ccccn2)c1 -3%
CCN(CC(=O)Nc1ccc2c(c1)OCCO2)Cc1cc(=O)oc2cc(C)c(C)cc12 -1.5%
COc1ccc(CCNC(=O)CSc2nnc(CNC(=O)c3cccs3)o2)cc1OC 13%
CCOC(=O)N1CCC(C(N)=O)CC1 -7%
CN(C)CCCNC(=O)c1ccc2[nH]c3ccccc3c2c1 -6%
N#CCCn1cnc2ccccc21 -16.5%
O=C(C1CCN(S(=O)(=O)c2cccs2)CC1)N1CCCCCC1 -3%
CC(NC(=O)COc1ccccc1)C(=O)NC1=NCCS1 (stereo unspecified) -18.5%
CCOC(=O)CSc1nnc(CNC(=O)c2ccco2)n1-c1ccc(F)cc1 14%
CN1C(=O)c2ccccc2C(C(=O)NCCCN2CCCC2)C1c1c[nH]c2ccccc12 (stereo unspecified) 17%
O=C(NCc1ccco1)c1cccn2c(=O)c3cc(Br)ccc3nc12 -34%
CCOc1cc2[nH]c(=S)n(CCCN3CCCC3=O)c(=O)c2cc1OCC -5%
O=C(NC(=O)c1ccc(Cl)c(Cl)c1)OC1CCS(=O)(=O)C1 (stereo unspecified) -4%
Cc1onc(-c2ccccc2Cl)c1C(=O)NCCn1ccc2ccccc21 -7%
COc1cc2c(cc1OC)C(c1ccc(C)o1)CC(=O)N2 (stereo unspecified) 3%
COc1ccc(S(=O)(=O)NC(CC(=O)NCc2ccccc2OC)c2ccco2)cc1 (stereo unspecified) 3%
O=C(NCCCN1CCN(Cc2ccccc2)CC1)C1CCN(S(=O)(=O)N2CCCC2)CC1 -27%
Cc1ccc(-n2nc3c(c2NC(=O)c2ccc4c(c2)OCO4)CSC3)c(C)c1 13%
